Experimental data as given in PubChem BioAssay (Tox21).
Where “and” joins values, the source holds several entries; their conditions need not be identical. Identical values can stand only once. Some compounds were tested as several samples or in several runs, with calls that do not always agree. Calls of active or inactive are those of the source. Unless noted, calls come from the whole dose curve; as a rule, active = well fitted curve in the direction sought with a large enough effect in the repeat runs; inconclusive = weak or mixed curves; inactive = no such curve, though single readings can be large; an effect the other way counts as inactive or inconclusive.

Tests used:
[1] = qHTS assay to identify small molecule antagonists of the thyroid receptor (TR) signaling pathway - cell viability counter screen (AID 743064); note: nearly all actives have a fitted effect of over 50% in size; note: potency is the fitted concentration of half-maximal effect
Outline: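 In rat pituitary GH3.TRE-Luc reporter cells co-exposed to compound and 1 nM T3 for 23.5 h, cytotoxicity was assessed with CellTiter-Fluor in the same wells, read by fluorescence.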

[2] = qHTS assay to identify small molecule antagonists of the thyroid receptor (TR) signaling pathway (AID 743065); note: nearly all actives have a fitted effect of over 55% in size; note: potency is the fitted concentration of half-maximal effect
Outline: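 GH3.TRE-Luc rat pituitary cells carrying two TR response elements driving luciferase were plated for 4 h, given compound plus 1 nM T3 (final), and incubated 23.5 h at 37 C. ONE-Glo luminescence measured reporter inhibition; CellTiter-Fluor fluorescence tracked cytotoxicity.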

[3] = test system: thyroid hormone receptor (rat, GH3 cells); assay: qHTS assay to identify small molecule agonists of the thyroid receptor (TR) signaling pathway (AID 743066; calls by dose curve)
[4] = target: Estrogen receptor (Homo sapiens) (UniProt P03372); assay: qHTS assay to identify small molecule agonists of the estrogen receptor alpha (ER-alpha) signaling pathway (AID 743075; calls by dose curve;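 note: HEK293 GripTite cells with ER-alpha and UAS-driven beta-lactamase reporter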)
[5] = target: Estrogen receptor (Homo sapiens) (UniProt P03372); assay: qHTS assay to identify small molecule agonists of the estrogen receptor alpha (ER-alpha) signaling pathway using the BG1 cell line (AID 743079); note: nearly all actives have a fitted effect of over 20% in size; note: potency is the fitted concentration of half-maximal effect
[6] = qHTS assay to identify small molecule antagonists of the estrogen receptor alpha (ER-alpha) signaling pathway using the BG1 cell line - cell viability counter screen (AID 743081);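 note: compound given together with 17beta-estradiol as the ER stimulus; nearly all actives have a fitted effect of over 45% in size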; note: potency is the fitted concentration of half-maximal effect
Aromatase (Homo sapiens) = Aromatase (Homo sapiens) (UniProt P11511); assay: qHTS assay to identify aromatase inhibitors (AID 743083); note: nearly all actives have a fitted effect of over 55% in size; note: potency is the fitted concentration of half-maximal effect
[7] = qHTS assay to identify aromatase inhibitors - cell viability counter screen (AID 743084);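 note: cells stimulated with testosterone during compound exposure; nearly all actives have a fitted effect of over 55% in size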; note: potency is the fitted concentration of half-maximal effect
[8] = target: Aryl hydrocarbon receptor (Homo sapiens) (UniProt P35869); assay: qHTS assay to identify small molecule that activate the aryl hydrocarbon receptor (AhR) signaling pathway (AID 743085); note: nearly all actives have a fitted effect of over 15% in size; note: potency is the fitted concentration of half-maximal effect;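 for activation: HG2L7.5c1 human HepG2 liver cells with stably integrated DRE-driven firefly reporter; series mostly up to about 70 µM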
Outline: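 AhR agonist activity is inferred from enhanced light output of a DRE-controlled firefly luciferase reporter in HepG2 cells, measured with ONE-Glo following 24 h treatment at 37C.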

[9] = qHTS assay to identify small molecule that activate the aryl hydrocarbon receptor (AhR) signaling pathway - cell viability counter screen (AID 743086); note: nearly all actives have a fitted effect of over 45% in size; note: potency is the fitted concentration of half-maximal effect
Outline: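 HepG2-AhR-luc (HG2L7.5c1) cells, 4000/well, were preincubated 5 h at 37C, exposed to compound in qHTS format for 24 hr at 37C, then given CellTiter-Fluor for 30 min; viability was read as fluorescence in the reporter wells.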

[10] = qHTS assay for small molecule agonists of the antioxidant response element (ARE) signaling pathway (AID 743202; active = well fitted activation curve with a large enough effect in the signal ratio in the repeat runs, not every such curve was filed as active; inconclusive = weak or mixed curves, or effect the other way; inactive = no such curve, though single readings can be large or run the other way; the % refers to the signal ratio; note: potency is the fitted concentration of half-maximal effect)
Outline: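 Following a 16 h, 37 C exposure of reporter HepG2 cells (ARE-driven beta-lactamase, 2,000 cells/well) to compounds, FRET substrate was applied for 2 h at room temperature and fluorescence intensity recorded.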

[11] = qHTS assay for small molecule agonists of the antioxidant response element (ARE) signaling pathway - cell viability counter screen (AID 743203; calls by dose curve; note: nearly all actives have a fitted effect of over 55% in size; note: potency is the fitted concentration of half-maximal effect)
Outline: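 ATP content via CellTiter-Glo luminescence served as the viability measure. Cells: ARE-bla HepG2, 2,000 per well. Exposure: 16 hrs, 37C/5% CO2.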

[12] = qHTS assay for small molecule activators of the heat shock response signaling pathway - cell viability counter screen (AID 743209); note: nearly all actives have a fitted effect of over 50% in size; note: potency is the fitted concentration of half-maximal effect
Outline: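 Compounds dissolved in DMSO were added to overnight-plated HSE-bla HeLa cells and left 5 h at 37 C. Cell viability was quantified by luminescence using CellTiter-Glo.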

[13] = qHTS assay for small molecule activators of the heat shock response signaling pathway (AID 743210; active = well fitted activation curve with a large enough effect in the signal ratio in the repeat runs, with a control signal flat, not every such curve was filed as active; inconclusive = weak or mixed curves; the % refers to the signal ratio; note: series mostly up to about 63 µM)
Outline: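 Heat shock element–beta-lactamase HeLa reporter cells; qHTS with compounds for 5 h at 37 C; detection by FRET substrate fluorescence after 2.5 h at RT.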

[14] = qHTS assay to identify small molecule antagonists of the estrogen receptor alpha (ER-alpha) signaling pathway - cell viability counter screen (AID 743074; calls by dose curve;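 note: HEK293 cells carrying ER-alpha-UAS-bla reporter stimulated with 17beta-estradiol; nearly all actives have a fitted effect of over 45% in size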; note: potency is the fitted concentration of half-maximal effect)
[15] = target: Peroxisome proliferator-activated receptor gamma (Homo sapiens) (UniProt P37231); assay: qHTS assay to identify small molecule agonists of the peroxisome proliferator-activated receptor gamma (PPARg) signaling pathway (AID 743094; active = well fitted activation curve with a large enough effect in the signal ratio in the repeat runs, not every such curve was filed as active; inconclusive = weak or mixed curves, or effect the other way; inactive = no such curve, though single readings can be large or run the other way; the % refers to the signal ratio)
Outline: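 Agonism was assessed in a beta-lactamase reporter system, HEK293H cells with a stably integrated UAS-bla construct under PPARg control; the 17 h treatment at 37C preceded a 1 h room-temperature FRET substrate read.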

[16] = target: Peroxisome proliferator-activated receptor gamma (Homo sapiens) (UniProt P37231); assay: qHTS assay to identify small molecule antagonists of the peroxisome proliferator-activated receptor gamma (PPARg) signaling pathway (AID 743191; calls by dose curve; note: series mostly up to about 63 µM; nearly all actives have a fitted effect of over 30% in size)
Outline: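 GeneBLAzer PPARg UAS-bla HEK293H cells carrying a UAS-driven beta-lactamase reporter were plated at 3000 cells/well, preincubated 5 h at 37C, then given compound for 17 h at 37C; LiveBLAzer B/G FRET substrate was read after 1 h at room temperature.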

[17] = qHTS assay to identify small molecule antagonists of the peroxisome proliferator-activated receptor gamma (PPARg) signaling pathway - cell viability counter screen (AID 743194); note: nearly all actives have a fitted effect of over 55% in size; note: potency is the fitted concentration of half-maximal effect
Outline: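 PPARg-UAS-bla HEK293H cells were plated, rested 5 h at 37 C, then treated with compounds plus rosiglitazone (50 nM final) for 17 h at 37 C; viability was then read by CellTiter-Glo luminescence after 30 min at room temperature.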

[18] = target: Estrogen receptor (Homo sapiens) (UniProt P03372); assay: qHTS assay to identify small molecule antagonists of the estrogen receptor alpha (ER-alpha) signaling pathway (AID 743069; active = well fitted curve in the direction sought with a large enough effect in the signal ratio in the repeat runs, not every such curve was filed as active; inconclusive = weak or mixed curves, or effect the other way; inactive = no such curve, though single readings can be large or run the other way; the % refers to the signal ratio; note: potency is the fitted concentration of half-maximal effect)
Outline: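 A 17beta-estradiol challenge was applied right after compound transfer to ER-alpha-UAS-bla HEK293 cells previously kept in charcoal-stripped serum. Plates stood 18 hr at 37C and 5% CO2; fluorescence was read following 2 hr FRET substrate loading at room temperature.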

[19] = qHTS assay to identify small molecule antagonists of the estrogen receptor alpha (ER-alpha) signaling pathway using the BG1 cell line (AID 743080; calls by dose curve;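 note: BG1 cells stimulated with 17beta-estradiol alongside compound; series mostly up to about 70 µM; nearly all actives have a fitted effect of over 25% in size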)
Outline: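 BG1-Luc-4E2 cells (endogenous full-length ER-alpha, stable 4×ERE-luciferase) were starved 5 days in phenol-red-free medium with 10% charcoal-stripped FBS, plated 24 h, then given compound plus 17beta-estradiol for 21.5 h at 37 C; ONE-Glo luminescence read after 30 min.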

Measured: Potency

Chain of Aryl hydrocarbon receptor (Homo sapiens) (P35869 whole entry, looked up): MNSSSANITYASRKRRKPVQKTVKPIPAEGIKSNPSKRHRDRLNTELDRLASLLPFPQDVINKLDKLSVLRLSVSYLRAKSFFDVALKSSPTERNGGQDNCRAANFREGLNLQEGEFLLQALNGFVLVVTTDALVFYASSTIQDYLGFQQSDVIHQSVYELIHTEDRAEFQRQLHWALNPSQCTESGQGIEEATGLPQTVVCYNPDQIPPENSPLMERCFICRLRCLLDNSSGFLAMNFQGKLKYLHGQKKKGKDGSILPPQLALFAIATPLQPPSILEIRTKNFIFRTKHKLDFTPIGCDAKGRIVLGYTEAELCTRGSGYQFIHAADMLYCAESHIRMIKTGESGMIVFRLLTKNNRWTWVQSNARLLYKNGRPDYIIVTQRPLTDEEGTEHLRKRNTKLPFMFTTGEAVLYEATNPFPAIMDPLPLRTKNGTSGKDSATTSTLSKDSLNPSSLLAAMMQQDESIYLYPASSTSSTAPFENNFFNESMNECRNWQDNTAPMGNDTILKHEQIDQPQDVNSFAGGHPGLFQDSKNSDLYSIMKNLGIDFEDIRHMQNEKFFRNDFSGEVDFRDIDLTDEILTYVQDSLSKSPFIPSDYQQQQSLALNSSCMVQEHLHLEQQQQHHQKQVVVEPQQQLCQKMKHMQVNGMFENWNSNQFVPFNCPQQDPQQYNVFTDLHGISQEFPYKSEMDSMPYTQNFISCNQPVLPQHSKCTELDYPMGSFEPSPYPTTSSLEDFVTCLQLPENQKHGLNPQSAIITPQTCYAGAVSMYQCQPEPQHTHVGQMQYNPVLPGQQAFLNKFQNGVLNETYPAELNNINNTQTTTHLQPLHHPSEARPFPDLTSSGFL
Chain of Aromatase (Homo sapiens) (P11511 whole entry, looked up): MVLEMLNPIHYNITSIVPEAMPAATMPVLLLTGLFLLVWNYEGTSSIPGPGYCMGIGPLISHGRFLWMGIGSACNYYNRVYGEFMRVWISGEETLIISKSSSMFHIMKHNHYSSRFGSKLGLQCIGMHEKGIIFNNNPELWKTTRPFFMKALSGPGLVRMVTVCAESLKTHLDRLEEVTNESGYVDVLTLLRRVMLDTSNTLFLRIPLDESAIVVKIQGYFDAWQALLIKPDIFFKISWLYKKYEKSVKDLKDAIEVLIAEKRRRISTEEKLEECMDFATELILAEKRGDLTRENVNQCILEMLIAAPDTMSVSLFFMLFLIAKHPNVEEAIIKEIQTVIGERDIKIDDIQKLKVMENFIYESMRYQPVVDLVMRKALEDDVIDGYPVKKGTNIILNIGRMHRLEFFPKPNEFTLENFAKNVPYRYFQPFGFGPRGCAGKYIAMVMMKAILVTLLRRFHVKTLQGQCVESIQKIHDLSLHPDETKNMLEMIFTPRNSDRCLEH
Chain of Estrogen receptor (Homo sapiens) (P03372 whole entry, looked up): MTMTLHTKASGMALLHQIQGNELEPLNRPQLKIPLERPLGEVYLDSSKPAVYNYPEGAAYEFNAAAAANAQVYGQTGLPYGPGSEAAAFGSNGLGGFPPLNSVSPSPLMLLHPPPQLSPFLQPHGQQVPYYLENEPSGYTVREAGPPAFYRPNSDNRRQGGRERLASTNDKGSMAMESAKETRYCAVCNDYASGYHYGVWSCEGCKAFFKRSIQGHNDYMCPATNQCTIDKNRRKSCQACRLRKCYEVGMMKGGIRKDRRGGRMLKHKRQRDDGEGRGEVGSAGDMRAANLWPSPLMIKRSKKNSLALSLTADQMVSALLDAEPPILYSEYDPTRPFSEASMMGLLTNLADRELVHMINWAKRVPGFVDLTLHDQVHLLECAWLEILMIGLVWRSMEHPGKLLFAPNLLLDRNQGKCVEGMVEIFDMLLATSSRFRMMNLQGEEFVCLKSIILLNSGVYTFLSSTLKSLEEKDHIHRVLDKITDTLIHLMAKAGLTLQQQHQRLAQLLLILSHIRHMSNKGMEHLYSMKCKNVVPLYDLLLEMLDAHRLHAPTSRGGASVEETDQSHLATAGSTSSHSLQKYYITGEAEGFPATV
Chain of Peroxisome proliferator-activated receptor gamma (Homo sapiens) (P37231 whole entry, looked up): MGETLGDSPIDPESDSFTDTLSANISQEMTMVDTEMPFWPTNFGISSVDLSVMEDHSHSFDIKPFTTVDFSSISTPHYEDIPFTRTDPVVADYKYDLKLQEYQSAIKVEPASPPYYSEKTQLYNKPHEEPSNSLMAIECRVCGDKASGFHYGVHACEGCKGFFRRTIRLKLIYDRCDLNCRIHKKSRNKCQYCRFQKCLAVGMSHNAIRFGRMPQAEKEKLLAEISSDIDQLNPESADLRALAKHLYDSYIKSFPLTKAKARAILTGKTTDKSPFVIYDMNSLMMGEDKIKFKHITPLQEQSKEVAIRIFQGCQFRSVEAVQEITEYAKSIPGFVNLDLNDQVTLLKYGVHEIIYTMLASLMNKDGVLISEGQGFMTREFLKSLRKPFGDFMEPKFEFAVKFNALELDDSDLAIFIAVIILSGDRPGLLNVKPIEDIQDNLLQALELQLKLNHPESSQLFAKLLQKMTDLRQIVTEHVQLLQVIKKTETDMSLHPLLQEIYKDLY

S=c1nc[nH]c2nc[nH]c12
inactive and 23.7 µM (active): [8]
active: [10] 4.74 µM and 7.5 µM | [11] 0.842 µM
not listed: [14] | [15] | [16] | [17] | [18] | [19]
inactive: all other assays above

CCCCNC(N)=O
not listed: [4] | [5] | [8] | [13] | [18] | [19]
inactive: all other assays above

Cn1c([N+](=O)[O-])cnc1COC(N)=O
not listed: [2]
inactive: all other assays above

CC(C)(C)C(=O)C1C(=O)c2ccccc2C1=O
active: [1] 67.9 µM | [18] 54.4 µM [inconclusive] and 54.9 µM [inconclusive]
inactive: [3] | [14] | [4] | Aromatase (Homo sapiens) | [17] | [11] | [12]

COCC(C)O (stereo not given)
inactive and 61.1 µM (active): [5]
not listed: [2] | [13]
inactive: all other assays above

Nc1c(S(=O)(=O)O)cc(Br)c2c1C(=O)c1ccccc1C2=O
active: [6] 27.3 µM | [7] 34.4 µM | [8] 31.3 µM and 30.6 µM | [9] 24.3 µM | [10] 27.9 µM
inactive and 61.1 µM (active): [1]
not listed: [2]
inactive: all other assays above

CCCCOCCO
not listed: [2]
inactive: all other assays above

CCCCC/C=C\C/C=C\CCCCCCCC(=O)OC
inactive and 38.9 µM (active): [12]
not listed: [2] | [13] | [16] | [17]
inactive: all other assays above

Cc1cc(O)cc(C)c1Cl
not listed: [4] | [5] | [8] | [13] | [18] | [19]
inactive: all other assays above

CCCCCCCCCCCCOCC1CO1 (stereo not given)
not listed: [2]
inactive: all other assays above

CC1=C(CC(=O)O)c2cc(F)ccc2/C1=C\c1ccc(S(C)=O)cc1 (stereo not given)
active: [8] 13.3 µM and 24.3 µM
not listed: [4] | [5] | [10] | [16] | [18] | [19]
inactive: all other assays above

C=C1CC[C@H](O)CC1=C/C=C1\CCC[C@]2(C)[C@@H]([C@H](C)/C=C/[C@H](C)C(C)C)CC[C@@H]12
inactive: [3] | [6] | [7] | [8] | [9] | [11] | [12]
inactive and 61.1 µM (active): Aromatase (Homo sapiens)
active: [1] 60.6 µM | [2] 26.6 µM and 54 µM and 54.5 µM | [14] 54.5 µM and 54.9 µM | [10] 13.6 µM and 24.3 µM

CC(C)Cc1ccccc1
not listed: [2]
inactive: all other assays above

CCCCC(CC)COC(=O)CCCCCCCC(=O)OCC(CC)CCCC (stereo not given)
inactive: [1] | [2] | [3] | [14] | [6] | [9] | [17] | [10] | [11] | [12] | [13]

COC(=O)Nc1nc2ccc(Sc3ccccc3)cc2[nH]1
active: [1] 0.202 µM | [2] 202 nM and 217 nM | [8] 1.8 µM and 9.69 µM
not listed: [4] | [5] | [10] | [13] | [16] | [18] | [19]
inactive: all other assays above

CN(C)c1ccc(C(=N)c2ccc(N(C)C)cc2)cc1
active: [1] 53.8 µM and 26.3 µM | [18] 37.4 µM [inconclusive] | [6] 30.3 µM and 14.8 µM | [9] 23.4 µM | [17] 23.6 µM
inactive: [3] | [4] | [15] | [11] | [12]
